Compound activity (PubChem BioAssay)
Pf growth 48h – Primary qHTS for delayed death inhibitors of the malarial parasite plastid, 48 hour incubation; P. falciparum luciferase growth in erythrocytes, 48 h; Potency, µM (titrated, usually from 28.7 µM), for inactives: at the highest dose activity change, negative = inhibition, usual class: inhibitors; 310,000 tested, 5.9% active; active means well fitted inhibition curve with a large enough effect; inconclusive means small, poorly fitted or top-dose-only effect, or another doubt; inactive means no such curve, though single readings can be large or run the other way; further: potency means the concentration at half of the fitted maximal effect; on the % scale 0 is the no-effect control and ±100 the full control effect
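Here the parasites carry a stable luciferase gene and grow inside erythrocytes in Albumax-based RPMI medium with compound for one erythrocytic cycle. Activity is scored as loss of luminescent signal.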
Pf growth 96h – Primary qHTS for delayed death inhibitors of the malarial parasite plastid, 96 hour incubation | AID 504834, 2011 | P. falciparum luciferase reporter growth, 96 h | 320,000 tested, 6.9% active | Potency, µM (doses to about 28.7 µM), without a hit: at the top dose activity change, negative = inhibition, hits mostly inhibitors; active means well fitted inhibition curve with a large enough effect; inconclusive means small, poorly fitted or top-dose-only effect, or another doubt; inactive means no such curve, though single readings can be large or run the other way; further: potency means the concentration at half of the fitted maximal effect; on the % scale 0 is the no-effect control and ±100 the full control effect
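Cell-based qHTS: luciferase-tagged P. falciparum in erythrocytes (2% hematocrit, 0.05% parasitemia final) incubated with compounds for 96 hours, 37 C, 5% CO2; luciferase detection reagent then added and luminescence measured.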
CHX counter-1 – Cycloheximide Counterscreen for Small Molecule Inhibitors of Shiga Toxin; cell reporter, cycloheximide protein synthesis inhibition counterscreen; max response, %; 300,000 tested, 12% active; in the data active means max response mostly above about 13%, no sharp cut-off; inactive means mostly below about 14%; further: read at 38.3 µM for the half of the compounds with a filed dose; 0% is about no effect
Shiga inhibitor – A qHTS for Small Molecule Inhibitors of Shiga Toxin; inhibition, % at 38.7 µM; 290,000 tested, 9.2% active; Vero cells, Shiga toxin protein synthesis inhibition reporter; in the data active means inhibition mostly above about 28%, no sharp cut-off; inactive means mostly below about 43%; further: 0% is about no effect
NS1 function inh – qHTS Assay for Inhibitors of Influenza NS1 Protein Function; Potency, µM (series often up to 46.1 µM), for inactives: at the top dose activity, positive = more growth; 270,000 tested, 0.4% active; further: potency means the concentration at half of the fitted maximal effect; actives are rising curves; nearly all actives have a fitted effect of over 50% in size
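Compounds were scored for reversing the slow growth caused by influenza A NS1 in S. cerevisiae, measured by optical density at 600 nm. Assay medium contained 2% galactose at pH 6.0; NS1-free yeast of the same strain were the positive control.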
SARS PLpro yeast – qHTS of Yeast-based Assay for SARS-CoV PLP; S. cerevisiae expressing SARS-CoV PLpro, growth rescue; Potency, µM (titrated, usually from 32.9 µM), for the others: at the highest dose activity, positive = growth rescue, actives largely listed as activators; 330,000 tested, 0.19% active; AID 485353, 2010; further: potency means the concentration at half of the fitted maximal effect; 0% is about no effect; nearly all actives have a fitted effect of over 55% in size
CHX counter-2 – Cycloheximide Counterscreen for Small Molecule Inhibitors of Shiga Toxin (Confirmatory); shares compounds with Shiga inhibitor; Cycloheximide counterscreen, protein synthesis reporter, Shiga toxin assay; Potency, µM (series often up to 38.3 µM), for the others: top-dose activity (activation), hits mostly activators; 510 tested, 3% active; AID 2318, 2010; further: potency means the concentration at half of the fitted maximal effect; 0% is about no effect
* marks the source's active call; other numbers are inactive results; ? = inconclusive; . = no result given; + = active, no number; [ ] = remark or other dose. Rows were chosen to be rich in hits. Some 21% of all compounds tested hit in one or more screens of this group. Unless noted, the call rests on the fitted dose curve.

SMILES | Pf growth 48h | Pf growth 96h | CHX counter-1 | Shiga inhibitor | NS1 function inh | SARS PLpro yeast | CHX counter-2
Cc1ccc2c(c1)[C@@H]1CN(C)CC[C@@H]1N2S(=O)(=O)c1ccc(F)cc1 | -18% | ? | -2 | -13 | 1% | 2% | .
COc1cccc2c1C(=O)c1c(O)c3c(c(O)c1C2=O)C[C@@](O)(C(=O)CO)C[C@@H]3O[C@H]1C[C@H](N)[C@H](O)[C@H](C)O1 | 0.15µM* | 0.093µM* | 10* | 38* | ? | . | 0%[76.6 µM]
Cc1ccccc1C(=O)NN1CCOCC1 | -4% | ? | -1 | 21* | 13% | 1% | -1%
COc1cc(OC)cc(-n2nc(C(=O)N3CC(C)CC(C)C3)c3ccccc3c2=O)c1 (stereo not drawn) | ? | 25% | -3 | 23* | 1% | 14% | -2%
CC(=O)Nc1ccc(NC(=O)CSc2ccc3nnc(CCNS(=O)(=O)c4ccc(C)cc4)n3n2)cc1 | 0% | -2% | 9 | -5 | -5% | -3% | .
COc1ccccc1NC(=O)Nc1cc(F)ccc1F | 18% | -26% | 16 | 132* | -6% | -1% | ?
CC(C)CN1CCN(C(=O)CCc2nnc(Cc3c[nH]c4ccccc34)o2)[C@@H](C)C1=O | -19% | -12% | 17 | 36* | 8% | 3% | ?
Cc1cc(C)n(-c2nc(SCCN(C)C)c3c4c(sc3n2)COC(C)(C)C4)n1 | 1.9µM* | 1.5µM* | -4 | 80* | 6% | -3% | -5%
O=C(Oc1cccc2cccnc12)c1ccc(Br)o1 | -2% | 0%[5.75 µM] | -4 | 12 | -22% | 2% | .
CCN(CC)CC(=O)Nc1ccc(-c2nc3cc(NC(=O)CN(CC)CC)ccc3o2)cc1 | 2.6µM* | -3% | 8 | 81* | 4% | 14% | 2%
O=c1[nH]nc(CNc2ccc(C(F)(F)F)cc2)c2ccccc12 | 59% | 158% | 15 | 29* | . | ? | ?
CC(=O)c1cccc(NC(=O)COC(=O)Cn2cnc3ccccc32)c1 | . | . | . | . | . | -2% | .
CC(=O)c1cccc(NC(=O)/C(=C/c2ccco2)NC(=O)c2ccco2)c1 | 2% | 2% | 2 | 27* | 9% | 1% | 6%
Cc1ccc2cc(CN(Cc3ccco3)C(=O)C3CCCCC3)c(=O)[nH]c2c1C | ? | 6% | -2 | -9 | -7% | -4% | .
CCN(CCNC(=O)C1CCN(Cc2nc(-c3cccc(Cl)c3)oc2C)CC1)c1ccccc1 | ? | ? | 10 | 105* | -41% | -2% | -2%
O=C(c1cc(Br)ccc1O)c1cc(Br)ccc1O | . | . | . | . | -36% | . | .
Cc1nn(C2CCCCC2)c(N)c1-c1ccccc1 | 7% | ? | -2 | 33* | -21% | -4% | 3%
O=C(CCc1nc2ccccc2s1)NC1CCOC1=O (stereo not drawn) | 39% | -7% | 5 | 13 | 7% | 0% | .
O=C(Nc1cccnc1)c1cccc(-c2cc3ccccc3oc2=O)c1 | 88% | ? | 12 | 23 | 4% | 20% | .
Nc1nc(-c2ccc3c(c2)CCC(=O)N3)cs1 | 63% | 67% | 7 | 42* | . | 1% | ?
O=C(COC(=O)c1n[nH]c2ccccc12)Nc1ccc(S(=O)(=O)N2CCCC2)cc1 | -8% | 156%[5.75 µM] | -3 | -6 | 0% | 1% | .
COc1ccc(S(=O)(=O)N(C)CC(=O)N2CCCC2)cc1OC | 0% | 55% | -1 | 14 | -2% | 1% | .
FC(F)(F)c1cc(CCN2CCNC[C@H]2Cc2cccc3ccccc23)cc(C(F)(F)F)c1 | ? | ? | . | . | . | 0% | .
O=C(CSCc1ccccc1)N1CCN(C(=O)c2ccco2)CC1 | 6% | . | 17 | 46* | 8% | 20% | ?
CC(=O)N[C@H]1C[C@@H]1c1ccccc1 | 20% | 13% | -2 | -4 | -1% | 0% | .
SMILES | Pf growth 48h | Pf growth 96h | CHX counter-1 | Shiga inhibitor | NS1 function inh | SARS PLpro yeast | CHX counter-2
Cc1cc(C)nc(Sc2ccc3nnnn3n2)n1 | 26% | 20% | 10 | 31* | -4% | 0% | 9%
Cc1ccc(O)c(NC(=O)c2cc(C)no2)c1 | 24% | 55% | 1 | 38* | -1% | -2% | 6%
CC(=O)[C@@H]1[C@@H]2C(=O)N(c3ccc(F)c(Cl)c3)C(=O)[C@@H]2C2c3ccccc3C=CN21 (stereo partly drawn) | ? | ? | -3 | + | 15% | 14% | -1%
Cn1c(=O)n(C)c2cc(/C=N/NC(=O)c3ccc(Cl)cc3Cl)ccc21 | 16% | 0% | 7 | 3 | -27% | 0% | .
O=C(CN1CCN(c2ncc(C(F)(F)F)cc2Cl)CC1)NC(=O)NCc1ccccc1 | 1% | -8% | 2 | 68* | 4% | 3% | 0%
CCCCCC(=O)Nc1cccc(C2=NOC3(C2)C[C@H](C(N)=O)N(C(=O)c2ccccc2)C3)c1 (stereo partly drawn) | ? | ? | -3 | -5 | 6% | -4% | .
Cc1nc(-c2ccccc2)sc1C1(C)CC(c2cccc([N+](=O)[O-])c2)=NO1 (stereo not drawn) | 70% | 41% | 1 | 30* | -1% | -3% | 1%
COc1cc(CC(=O)Nc2cccc(S(=O)(=O)N(C)c3ccccc3)c2)cc(OC)c1OC | . | . | . | . | . | -9% | .
Cc1cccc(C(=O)Nc2nnc(SCC(=O)NC3CC3)s2)c1 | 72% | ? | -3 | 53* | 3% | 4% | ?
CCCNC(=O)C1CCN(S(=O)(=O)c2c(C)noc2/C=C\c2ccc(OC)cc2)CC1 | . | ? | -4 | -16 | -2% | 4% | .
Cc1cc(C)cc(NC(=O)C(OC(=O)c2ccc([N+](=O)[O-])o2)c2ccccc2)c1 (stereo not drawn) | 5% | -27% | -2 | 30* | 20% | -14% | 1%
CC(C)Cc1nc2oc3c(NCC4CCCO4)ncnc3c2c2c1CCC2 (stereo not drawn) | ? | 4.7µM* | -4 | 58* | -31% | -2% | -4%
COc1ccc(/C=C/c2nnc(NC(=O)CSc3ccc(Cl)cc3)s2)cc1 | 19% | -10% | 8 | 37* | 3% | -10% | ?
Cc1ccccc1C(=O)N1CCN(c2ncnc3c2cnn3-c2ccccc2)CC1 | ? | 20% | -3 | -32 | 0% | -7% | .
Nc1ccc(C(=O)NC2CCSc3ccccc32)cc1[N+](=O)[O-] (stereo not drawn) | -14% | ? | 18 | 28* | -96% | -9% | ?
CC(C)(C)C1CCC(C(=O)OCC(=O)c2ccc[nH]2)CC1 (stereo not drawn) | -7% | 6% | 8 | 27* | -38% | 12% | 0%
